Laboratory results: the supplement of paper PMC10681739

biological target: RUNX1 (UniProt Q01196); assay: RUNX1 binding intensity (PBM fluorescence), RUNX1 alone (arbitrary fluorescence units); higher = stronger binding; settings: RUNX1 concentration 2 nM; ETS1 concentration 0 nM
Protocol: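 Cooperative gcPBM on 36-bp genomic probes with neighbouring ETS1 and RUNX1 sites. Recombinant human RUNX1 (2 nM) was incubated alone or with ETS1 (25 nM) and detected with anti-RUNX1 antibody plus Alexa488 secondary. Values are medians over 4 replicate spots; the RUNX1+ETS1 data were normalised to the RUNX1-only data. The probes sit in constant array flanks that are not printed.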
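Note: Full-length recombinant human RUNX1 bound to double-stranded 36-bp genomic probes on a high-density microarray, scored as Alexa488 fluorescence per spot via anti-RUNX1 antibody, median of four replicate spots.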

RUNX1, sequence (Q01196 whole entry): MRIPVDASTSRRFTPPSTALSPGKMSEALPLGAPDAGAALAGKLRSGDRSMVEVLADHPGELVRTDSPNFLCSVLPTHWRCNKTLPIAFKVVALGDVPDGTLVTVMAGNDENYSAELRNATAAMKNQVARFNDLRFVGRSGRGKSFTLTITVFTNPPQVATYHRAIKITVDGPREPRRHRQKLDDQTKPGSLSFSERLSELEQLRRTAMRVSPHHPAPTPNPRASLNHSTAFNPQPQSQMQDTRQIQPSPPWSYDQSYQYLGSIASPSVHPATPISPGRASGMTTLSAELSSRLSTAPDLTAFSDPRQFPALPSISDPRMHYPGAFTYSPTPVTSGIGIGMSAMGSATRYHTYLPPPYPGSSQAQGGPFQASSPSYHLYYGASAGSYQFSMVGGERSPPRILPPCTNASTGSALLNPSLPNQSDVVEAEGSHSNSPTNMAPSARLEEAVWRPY

Sequence | RUNX1 binding intensity
GGGGGAAGCTTCCTGAGGTGAAATAGACCGCTGTGC | 735
TTACTTCCTGAGGGTGCACAGGCTGTGGTCGTCTAT | 760
GAAACGTCACCCAGAGGAAACCCACAAGGGGCGTGG | 875
GGCAGCCGATGCATCCTGCGGTGTGTGGCCCTCAGA | 787
CCGCTGAGAACAGGATGTGGGTGTCAGGAGGTGAAG | 765
AGAATCGCATCAGGATGTGGTGAGGGAGCACATTTG | 713
TACAGCTTCCTTCACCCCACTTGTGGCCTGGGTTAC | 814
TTTGTTGTTCCGGGTGCGAGGCGGCCGCAGCTTCCA | 1090
GGCGAGGCTGAGAGGAAACCACACTCTCACTGGGGT | 933
GTGCCTTTTCATGTGGGATGTGGCTTCAAGGAGACC | 911
TGGGTGCCGGATTCGGTGAGTGTGGTTCTCATGATG | 654
GAGGGGAGGATGTCTGAGCTTTTAATTGTGGTTTCA | 870
CTTAGGACTTCCCGTAGATGGTGGTCTGTGCTAAGG | 706
ACGAGAGTCTAGAGGAAACCAACCCGCAACTCACTG | 892
CTCAGGTTATCTAGGAAATCTACCGCACGCTAAAGT | 858
GCGAGCACTTCCGGTGTGTGAGCCTGCGGTTGCTAC | 845
CGGCTAGGAAATAAAGAGCCTTCTCTCCGCGGTAGG | 2270
CTGAGACATCCTGATAATTCTGTGGGTTACCCCAAA | 728
CTTTGTTACTTTGGGGAAATGTGGTTCTGCGCCACC | 1110
AGCTCTAAGGTTCCGCCTGCGGGCAGCAAGCGGAGG | 920

Sequence | RUNX1 binding intensity
GCTAACGGAACCAGCACGCGGCCACCGCAGGAACCT | 853
CAACCCAAGGGGATGTGCTCACTGCGGTGAGGAGGC | 806
GGCGCTAGGCTTCCGGATCGCGGTGGGCGGAGTTCA | 678
ATGGTCCAGGAAGATAAGGGCTGAAAACCACCCACT | 857
GGGCGGAAGGGGTTCGCACGCCAAGAACCGCCATGC | 855
TTACCCCGGCGGAACGGAGGCCTGCGGTCGCGGCGG | 941
TATCGACAAAAGTTCCGGCCCGCGGTAGCGGAGGGA | 879
GAAAAATGAAGTTTCCGCAGTAACCACAACACAGCC | 1350
ACACCCCAGGAAGTGGCAGAGACCACAACAAGTCAG | 874
TCCACAGCCGGTTCCGGCCGGTTCCCACAAGCCCCT | 844
TTGATTGGAGCAGGATGTGGTCAGAACAGTATGCAG | 794
CACTCCCCGAATCCGGTCTGCGGCGCGCTCGGGGCC | 774
CCTGAAGCTCATGCGGAAAACCCACAAAGGGGTGCC | 932
GGGGGAGCAAGCGCCTTCCGCGGTCGCTGGGGGGAG | 939
TCTGGCTGGGTGTTGGGATGTGGTTAACCGGGTTGG | 797
CCCGGCCCAGGAAACTTCAGACTTCACCGCAGCTTC | 1060
GAGTGGGCGGAAATCCGTGCCTGGCAGACCACAAAG | 765
CTTTCTGGTTTCCTTCCTTTTTGGTTTTGGTTTCAT | 1630
GCCGCCGTTTCCTGATTGGTTGTGGGTGGCTACCTC | 834
CCCCTACTTCCCTTTTTGCTGGGCCGCAGTTTCGGT | 1490
